Several values for one entry are separate records, joined by “and”; a condition that tells them apart may be missing. Identical values can stand only once. Inconclusive results are not listed. More than one record can exist for a structure, and the calls need not agree. Activity calls are given as the source filed them. Calls follow the shape of the dose curve; as a rule, active = well fitted inhibition curve with a large enough effect; inconclusive = small, poorly fitted or top-dose-only effect; inactive = flat fitted curve, though single readings scatter.
Key:
P93_24 = assay: qHTS profiling for inhibitors of Plasmodium falciparum proliferation (AID 504749); settings: P. falciparum in erythrocytes, SYBR Green DNA, 72 h; series mostly up to 28.7 µM
In short: (§1)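 P. falciparum-infected erythrocytes (0.3% parasitemia, 2.5% hematocrit) incubated with compound 72 h at 37 C, 5% CO2. Parasite DNA detected by SYBR Green after lysis, overnight at room temperature; normalised to 0.29 uM artemisinin and DMSO.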

P94_40 = assay: as above; settings: P. falciparum in erythrocytes, SYBR Green DNA, 72 h; series mostly up to 28.7 µM
In short: as §1

PAD = assay: as above; settings: P. falciparum in erythrocytes, SYBR Green DNA, 72 h; series mostly up to 28.7 µM
In short: as §1

PC15 = assay: as above; settings: P. falciparum in erythrocytes, SYBR Green DNA, 72 h; series mostly up to 28.7 µM
In short: as §1

PC26 = assay: as above; settings: P. falciparum in erythrocytes, SYBR Green DNA, 72 h; series mostly up to 28.7 µM
In short: as §1

PC49 = assay: as above; settings: P. falciparum in erythrocytes, SYBR Green DNA, 72 h; series mostly up to 28.7 µM
In short: as §1

SC27B = assay: as above; settings: P. falciparum in erythrocytes, SYBR Green DNA, 72 h; series mostly up to 28.7 µM
In short: as §1

TAB109 = assay: as above; settings: P. falciparum in erythrocytes, SYBR Green DNA, 72 h; series mostly up to 28.7 µM
In short: as §1

TAB113 = assay: as above; settings: P. falciparum in erythrocytes, SYBR Green DNA, 72 h; series mostly up to 28.7 µM
In short: as §1

TAB165 = assay: as above; settings: P. falciparum in erythrocytes, SYBR Green DNA, 72 h; series mostly up to 28.7 µM
In short: as §1

W2 = assay: as above; settings: P. falciparum in erythrocytes, SYBR Green DNA, 72 h; series mostly up to 28.7 µM
In short: as §1

CRL-7250 = normal cell line; assay: Cytotoxic Profiling of Annotated Libraries Using Quantitative High-Throughput Screening (AID 1296008); settings: Five cell lines viability, CellTiter-Glo ATP luminescence, 48-72 h; max response: hits give low values; as to max response: % is scaled to controls: 0 for no effect and ±100 for the full control effect
In short: (§2)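 Cells exposed to compounds for 48 or 72 hr at 37 degrees Celsius. Viability read as ATP-coupled luminescence with CellTiter-Glo after 10 min at room temperature.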

HEK293 = assay: as above; settings: Five cell lines viability, CellTiter-Glo ATP luminescence, 48-72 h; max response: hits give low values
In short: as §2

HaCat [1] = assay: as above; settings: Five cell lines viability, CellTiter-Glo ATP luminescence, 48-72 h; max response: hits give low values
In short: as §2

KB-3-1 = assay: as above; settings: Five cell lines viability, CellTiter-Glo ATP luminescence, 48-72 h; max response: hits give low values
In short: as §2

NIH3T3 = assay: as above; settings: Five cell lines viability, CellTiter-Glo ATP luminescence, 48-72 h; max response: hits give low values
In short: as §2

HACAT [2] = assay: qHTS assay to identify novel small-molecules to repurpose for Merkel cell carcinoma treatment (AID 1296009); settings: MCC and control cell lines, CellTiter-Glo viability, 72 h; series mostly up to 44.8 µM
In short: (§3)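 Cells were treated for 72 hr at 37 degree celsius with compounds in 8- or 11-point dose response. Viability was read by CellTiter-Glo luminescence, normalized to no-cell (cytotoxicity) and DMSO controls.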

HEK293T = assay: as above; settings: MCC and control cell lines, CellTiter-Glo viability, 72 h; at 44.8 µM (top of the series) unless noted
In short: as §3

MCC-13 = assay: as above; settings: MCC and control cell lines, CellTiter-Glo viability, 72 h; series mostly up to 46 µM
In short: as §3

MCC-26 = assay: as above; settings: MCC and control cell lines, CellTiter-Glo viability, 72 h; series mostly up to 46 µM
In short: as §3
Also: nearly all actives have a fitted effect of over 60% in size.
Potency is read from the fitted curve at half-maximal effect.

CCOC(=O)C(C)(C)Oc1ccc(Cl)cc1
inactive: Potency (P93_24) | Potency (P94_40) | Potency (PAD) | Potency (PC15) | Potency (PC26) | Potency (PC49) | Potency (SC27B) | Potency (TAB109) | Potency (TAB113) | Potency (TAB165) | Potency (W2) | max response (CRL-7250) 2.19% and -5.27% | max response (HEK293) 4.89% | outcome (HEK293) | outcome (HaCat [1]) | max response (KB-3-1) 9.24% and 4.33% | outcome (NIH3T3) | outcome (HACAT [2]) | outcome (HEK293T) | Potency (MCC-13)

CCC1(C)CC(=O)NC1=O (configuration not stated)
inactive: max response (CRL-7250) 0.182% | outcome (HEK293) | max response (HaCat [1]) -13.5% | outcome (HaCat [1]) | max response (KB-3-1) 7.96% and 9.28% | outcome (NIH3T3) | outcome (HACAT [2]) | outcome (HEK293T) | Potency (MCC-13) | Potency (MCC-26)

CN1CCC(=C2c3ccccc3C=Cc3ccccc32)CC1
active: Potency (HEK293) 10.6 µM
inactive: Potency (P93_24) | Potency (P94_40) | Potency (PAD) | Potency (PC15) | Potency (PC26) | Potency (PC49) | Potency (SC27B) | Potency (TAB109) | Potency (TAB113) | Potency (TAB165) | outcome (CRL-7250) | max response (HaCat [1]) -1.05% | outcome (HaCat [1]) | max response (NIH3T3) -0.507% | outcome (NIH3T3) | outcome (HACAT [2]) | Potency (MCC-13) | Potency (MCC-26)

Cc1cc(C(C)(C)C)cc(C)c1CC1=NCCN1
active: Potency (W2) 4050 nM
inactive: Potency (P94_40) | Potency (PAD) | Potency (PC15) | Potency (PC26) | Potency (PC49) | Potency (SC27B) | Potency (TAB109) | Potency (TAB113) | Potency (TAB165) | max response (CRL-7250) -1.37% and -2.32% | max response (HEK293) -19.6% and -11.6% | outcome (HaCat [1]) inactive; activator | max response (KB-3-1) 3.71% and 6.55% | max response (NIH3T3) -2.36% | outcome (NIH3T3) | outcome (HACAT [2]) inactive; activator | Potency (MCC-13)

CCN1CCCC1CNC(=O)c1cc(S(=O)(=O)CC)c(N)cc1OC (configuration not stated)
inactive: outcome (CRL-7250) | max response (HEK293) -9.52% and 2.43% | max response (HaCat [1]) -3.32% | outcome (HaCat [1]) | max response (KB-3-1) 8.59% | max response (NIH3T3) 4.99% | outcome (NIH3T3) | outcome (HACAT [2]) | Potency (MCC-13) | Potency (MCC-26)

CS(=O)(=O)Nc1ccc([N+](=O)[O-])cc1Oc1ccccc1
inactive: Potency (P93_24) | Potency (P94_40) | Potency (PAD) | Potency (PC15) | Potency (PC26) | Potency (PC49) | Potency (SC27B) | Potency (TAB109) | Potency (TAB113) | Potency (TAB165) | Potency (W2) | max response (CRL-7250) -4.36% and 1.83% | max response (HEK293) -3.19% | max response (HaCat [1]) 1.46% | max response (KB-3-1) 0.301% and -0.592% | max response (NIH3T3) 4.35% and -5.34% | Potency (MCC-13)

Clc1ccc2c(c1)C(N1CCNCC1)=Nc1ccccc1O2
inactive: Potency (PC26) | Potency (PC49) | max response (CRL-7250) -6.06% and -6.64% and -8.49% | outcome (HaCat [1]) | max response (KB-3-1) 6.74% and 1.6% | max response (NIH3T3) 4.64% and 1.82% and -2.71% | outcome (HACAT [2]) | Potency (MCC-13) | Potency (MCC-26)
active: Potency (W2) 5360 nM | Potency (HEK293) 20.6 µM

O=C1c2c(O)ccc(O)c2C(=O)c2c(NCCNCCO)ccc(NCCNCCO)c21
inactive: Potency (PC49)
active: Potency (P93_24) 1780 nM | Potency (P94_40) 1580 nM | Potency (PAD) 2000 nM | Potency (PC26) 6420 nM | Potency (SC27B) 3160 nM | Potency (TAB109) 2240 nM | Potency (TAB113) 3550 nM | Potency (TAB165) 2000 nM | Potency (W2) 1810 nM | Potency (CRL-7250) 4.18 µM and 1.68 µM | Potency (HEK293) 37.2 nM and 15 nM | Potency (HaCat [1]) 264 nM | Potency (KB-3-1) 296 nM | Potency (NIH3T3) 59 nM and 21.1 nM | Potency (MCC-13) 935 nM and 750 nM

COc1ccc(CCN(C)CCCC(C#N)(c2ccc(OC)c(OC)c2)C(C)C)cc1OC (configuration not stated)
inactive: Potency (PAD) | Potency (PC15) | Potency (PC49) | Potency (SC27B) | Potency (TAB113) | Potency (TAB165) | max response (CRL-7250) -3.47% and -1.73% | max response (HEK293) -14.8% | max response (HaCat [1]) -28.3% | outcome (HaCat [1]) | max response (KB-3-1) -13.1% and 17.7% | max response (NIH3T3) -15.4% and 3.75% | outcome (HACAT [2]) | Potency (MCC-13) | Potency (MCC-26)

CN1CCN(C2=Nc3cc(Cl)ccc3Nc3ccccc32)CC1
inactive: max response (CRL-7250) -7.49% and -17.9% | max response (HaCat [1]) 2.26% | max response (KB-3-1) 6.37% | outcome (NIH3T3) | Potency (MCC-13) | Potency (MCC-26)
active: Potency (HEK293) 13.3 µM

CN(C)CCC=C1c2ccccc2C=Cc2ccccc21
inactive: max response (CRL-7250) -6.55% | outcome (HaCat [1]) | max response (KB-3-1) -7.06% and -14.3% | max response (NIH3T3) -0.444% | outcome (HACAT [2]) | Potency (MCC-13)
active: Potency (W2) 1200 nM | Potency (HEK293) 26.4 µM

O=C(CCCN1CCC(O)(c2ccc(Cl)cc2)CC1)c1ccc(F)cc1
active: Potency (HEK293) 18.8 µM | Potency (NIH3T3) 21.1 µM
inactive: max response (CRL-7250) -7.49% and -12% | max response (HaCat [1]) 2.18% | outcome (HaCat [1]) | outcome (NIH3T3) | outcome (HACAT [2]) | Potency (MCC-13) | Potency (MCC-26)

Clc1ccccc1C(c1ccccc1)(c1ccccc1)n1ccnc1
active: Potency (P93_24) 126 nM | Potency (P94_40) 631 nM | Potency (PAD) 355 nM | Potency (PC15) 1000 nM | Potency (PC26) 572 nM | Potency (PC49) 1000 nM | Potency (SC27B) 398 nM | Potency (TAB109) 794 nM | Potency (TAB113) 631 nM | Potency (TAB165) 100 nM | Potency (W2) 405 nM | Potency (HEK293) 20.9 µM
inactive: max response (CRL-7250) -11.6% and -17.2% | max response (HaCat [1]) -12.4% and -20.3% | max response (KB-3-1) -12.5% | Potency (MCC-13) | Potency (MCC-26)

Reference: PubChem BioAssay (NCATS)
